{
  "source": "PubChem BioAssay (NCI)",
  "note": "About 83,000 compounds went through this panel and 20% of them were active in at least one assay; those are over-represented in the sample as a whole.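 Results are percent growth after 48 hours of single-concentration exposure. 100 means growth as in untreated cells, lower positive values show inhibition; negative values down to -100 show cell death.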 A number with no mark means an inactive call. Active and inactive are the calls of the source. How the source made its calls: active means growth percent below 10; inactive means the rest.",
  "data": [
    {"system": "HL-60(TB) leukemia", "assay": "NCI-60 one-dose screen, 48 h (100 = growth as untreated, 0 = no growth, -100 = all killed)", "details": "10 µM unless noted", "values": [
      {"smiles": "Cc1cc(N=C2NC(=O)/C(=C/c3cc(C(C)(C)C)c(O)c(C(C)(C)C)c3)S2)n[nH]1", "growth": "5.2% (active)"},
      {"smiles": "CN1C(=O)N(C)C2SC(N/N=C/c3ccc(F)cc3)=NC21", "note": "(stereo not given)", "growth": "-4.65% (active)"},
      {"smiles": "Cc1sc(C(NC(=O)OCCn2c([N+](=O)[O-])cnc2C)C(F)(F)Cl)nc1-c1ccc(OC(F)(F)F)cc1", "note": "(stereo not given)", "growth": "-6.23% (active)"},
      {"smiles": "O=C1Nc2ccc(Cl)cc2/C1=C/c1ccc(OCc2ccc(Br)cc2F)cc1", "growth": "83.2%"},
      {"smiles": "COc1cc(CNC(=O)C[C@H](C)CCC=C(C)C)ccc1OCc1cn(-c2ccccc2Cl)nn1", "growth": "41.1%"},
      {"smiles": "COc1ccc(N(C)c2cc(C#N)nc3ccccc23)cc1N", "growth": "-10% (active)"},
      {"smiles": "Cc1ccc2nc3c(nc2c1)c1cc(I)ccc1n3CCN(C)C", "growth": "13.7%"},
      {"smiles": "O=c1cc(-c2ccccc2)oc2cc(OCCCC[P+](c3ccccc3)(c3ccccc3)c3ccccc3)cc(O)c12", "growth": "-51.5% (active)"},
      {"smiles": "COc1c(F)ccc(C(=O)Nc2ccc3nc(NC(=O)C4CCCN(S(=O)(=O)c5ccc(Br)s5)C4)sc3c2)c1F", "note": "(stereo not given)", "growth": "80.6%"},
      {"smiles": "CCCCNC(=S)Nc1ccc(OCc2nc3ccc(Cl)cc3[nH]2)cc1", "growth": "13%"},
      {"smiles": "O=C(c1ccc(Cl)cc1)C1[C@H](c2ccccc2Cl)[C@@H](c2ccccc2)NC12C(=O)Nc1ccccc12", "note": "(stereo not given in full)", "growth": "-35.1% (active)"},
      {"smiles": "CCOc1ccc(-c2cc(-c3cc(C(C)C)c(O)cc3C)nn2-c2ccc(S(N)(=O)=O)cc2)cc1", "growth": "9.77% (active)"},
      {"smiles": "Cc1ccc(-c2nc(C#N)c(S(=O)(=O)N3CCN(S(=O)(=O)c4ccccc4)CC3)o2)cc1", "growth": "-44.9% (active)"},
      {"smiles": "COc1ccc(-c2nc(Nc3ccccc3S(N)(=O)=O)c3ccccc3n2)cc1", "growth": "88.5%"},
      {"smiles": "COc1cc(-c2ccc3ncnc(N4CCc5ccc(Cl)cc54)c3c2)cnc1Cl", "growth": "-8.13% (active)"},
      {"smiles": "COc1ccc2c(c1)C(Sc1ccc(F)cc1)c1c(nc(N)c(C#N)c1N)O2", "note": "(stereo not given)", "growth": "84.9%"},
      {"smiles": "Cn1cc(-c2nc(N)nnc2-c2c[nH]c3ccc(F)cc23)c2cc(Br)cnc21", "growth": "-34% (active)"},
      {"smiles": "N#C/C(=C/c1ccc(Cl)cc1)c1nnc(NC(=O)c2ccc(-n3c(=O)[nH]c4ccccc4c3=O)cc2)s1", "growth": "98.2%"},
      {"smiles": "CC1=C(C(=O)OCc2ccccc2)C(c2ccc(-n3cncn3)cc2)n2c(nc3ccccc32)N1", "note": "(stereo not given)", "growth": "8.84% (active)"},
      {"smiles": "Nc1cc(-c2c[nH]c3ccc(Cl)cc23)nc2cc(-c3c[nH]c4ccccc34)nn12", "growth": "-18.2% (active)"},
      {"smiles": "COc1ccc(-c2ccc(SCC(=O)NCCc3ccc(S(N)(=O)=O)cc3)nn2)cc1", "growth": "60.5%"},
      {"smiles": "N/C(=N\\c1nc2ccccc2s1)NC(=O)Nc1ccccc1[N+](=O)[O-]", "growth": "-11.1% (active)"},
      {"smiles": "C=C1CC[C@@H]2[C@]3(C)COC(c4ccco4)O[C@@H]3CC[C@@]2(C)[C@@H]1C/C=C1/C(=O)OCC1OC(C)=O", "note": "(stereo not given in full)", "growth": "-5.13% (active)"},
      {"smiles": "Cn1c(O)c(N=Nc2nc(-c3cc4ccccc4oc3=O)cs2)c2cc(Br)ccc21", "growth": "96.6%"},
      {"smiles": "COc1ccc(-c2cc(C(=O)N=Nc3c(O)[nH]c4ccccc34)c3ccccc3n2)cc1", "growth": "56.2%"},
      {"smiles": "CCCCCCCCc1ccc(C(=O)Nc2cccc(O)c2)cc1", "growth": "56.5%"},
      {"smiles": "CC[C@]12C=CCN3CC[C@@]4(c5ccc(OC)cc5N(C)[C@H]4[C@@](O)(C(=O)OC)[C@@H]1OC(=O)CCC[P+](c1ccc(OC)cc1)(c1ccc(OC)cc1)c1ccc(OC)cc1)[C@@H]32", "growth": "-39.7% (active)"},
      {"smiles": "C=C1CCC2C3(C)COC(c4cc(F)cc(F)c4)OC3CCC2(C)C1C/C=C1/C(=O)OCC1O", "note": "(stereo not given)", "growth": "-9.61% (active)"},
      {"smiles": "Cc1ccc2nc(NC(=O)Nc3cccc(Cl)c3)sc2c1", "growth": "95.7%"},
      {"smiles": "Cn1cc(-c2cc(N)n3nc(-c4c[nH]c5ccccc45)cc3n2)c2ccccc21", "growth": "-24.5% (active)"},
      {"smiles": "CCOC(=O)/C(F)=C/C1CC1CCc1ccc(OCC)cc1", "note": "(stereo not given)", "growth": "101%"},
      {"smiles": "O=C(CSc1nc2sc3c(c2c(=O)n1-c1ccc(Cl)cc1)CCCC3)NNC(=O)c1ccc(F)cc1", "growth": "109%"},
      {"smiles": "CN1CCc2c(sc3ncnc(N/N=C/c4cn(-c5ccccc5)nc4-c4ccc(Br)cc4)c23)C1", "growth": "-4.94% (active)"},
      {"smiles": "O=c1[nH]c2ccc(Cl)cc2cc1CSc1ccc(Nc2nccc(-c3ccc(Cl)cc3)n2)cc1", "growth": "52.4%"},
      {"smiles": "O=C(NNC(=S)NC(=O)c1ccccc1)c1ccc(OCc2nc3ccc(Cl)cc3[nH]2)cc1", "growth": "1.3% (active)"},
      {"smiles": "C=CC(=O)N1CCN(c2ccc3nc4c(nc3c2C(F)(F)F)C(=O)c2ncccc2C4=O)CC1", "growth": "-24.7% (active)"},
      {"smiles": "Cc1cc(C2(c3cc(C)c(OCC(O)CNc4c(C)n(C)n(-c5ccccc5)c4=O)cc3C(C)C)OC(=O)c3ccccc32)c(C(C)C)cc1OCC(O)CNc1c(C)n(C)n(-c2ccccc2)c1=O", "note": "(stereo not given)", "growth": "0.434% (active)"},
      {"smiles": "COc1ccc(NC(=O)NN2C(=O)c3ccccc3N(C)C2c2ccc(OC)cc2)cc1", "note": "(stereo not given)", "growth": "101%"},
      {"smiles": "COc1ccc2ncc(C#Cc3cncc(C(=O)Nc4ccc(CN5CCN(C)CC5)c(C(F)(F)F)c4)c3)n2n1", "growth": "-60.2% (active)"},
      {"smiles": "Cn1cc(-c2cc3nc(-c4cn(C)c5ncc(Br)cc45)cc(N)n3n2)c2ccccc21", "growth": "-60.3% (active)"}
    ]}
  ]
}
